# Results published in PMC7862700, “An all-to-all approach to the identification of sequence-specific readers for epigenetic DNA modifications on cytosine”.
# How the values were obtained:
# Assay in all cases: DAPPL (digital affinity profiling via proximity ligation, sequencing); 10 mM Tris-HCl pH 7.5, 50 mM NaCl, 1 mM DTT, 4% glycerol, room temperature, 30 min; GST-TFs on glutathione beads, 16-mer random dsDNA library, 0.1% formaldehyde crosslink after washing; high values mean tight binding
# FLI1 = biological target: T1, FLI1 (Homo sapiens, UniProt Q01543 1-452); conditions: protein: recombinant; tags: N-terminal GST; dsDNA, one strand shown
# T1 sequence: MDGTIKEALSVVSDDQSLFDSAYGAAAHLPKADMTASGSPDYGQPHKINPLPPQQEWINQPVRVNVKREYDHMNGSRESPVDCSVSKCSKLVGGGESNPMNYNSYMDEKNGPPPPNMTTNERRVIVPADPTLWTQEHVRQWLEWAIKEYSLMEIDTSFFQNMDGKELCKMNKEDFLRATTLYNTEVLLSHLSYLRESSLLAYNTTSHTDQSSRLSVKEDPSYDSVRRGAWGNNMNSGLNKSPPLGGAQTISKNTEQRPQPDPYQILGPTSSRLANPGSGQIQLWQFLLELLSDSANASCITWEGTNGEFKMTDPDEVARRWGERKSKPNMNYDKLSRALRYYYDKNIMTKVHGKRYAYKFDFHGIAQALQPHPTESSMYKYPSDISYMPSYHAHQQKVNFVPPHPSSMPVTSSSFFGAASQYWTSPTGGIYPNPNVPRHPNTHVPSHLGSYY
# Summary of the method: (§1)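 GST fusions of human transcription factors were expressed in yeast and captured with glutathione beads. Once given DNA barcodes and pooled alongside a tag-only sample, they were incubated for 30 min at room temperature with 200 nmole of a random double-stranded 16-mer DNA library in Tris/NaCl/DTT/glycerol buffer, then washed, crosslinked (0.1% formaldehyde), proximity-ligated, PCR-amplified and sequenced on an Illumina NextSeq500. The binding signal of each hexamer is its read frequency for a factor divided by its frequency for the tag-only sample.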
# ELK1 = biological target: T2, ELK1 (Homo sapiens, UniProt P19419 1-428); conditions: protein: recombinant; tags: N-terminal GST; dsDNA, one strand shown
# T2 sequence: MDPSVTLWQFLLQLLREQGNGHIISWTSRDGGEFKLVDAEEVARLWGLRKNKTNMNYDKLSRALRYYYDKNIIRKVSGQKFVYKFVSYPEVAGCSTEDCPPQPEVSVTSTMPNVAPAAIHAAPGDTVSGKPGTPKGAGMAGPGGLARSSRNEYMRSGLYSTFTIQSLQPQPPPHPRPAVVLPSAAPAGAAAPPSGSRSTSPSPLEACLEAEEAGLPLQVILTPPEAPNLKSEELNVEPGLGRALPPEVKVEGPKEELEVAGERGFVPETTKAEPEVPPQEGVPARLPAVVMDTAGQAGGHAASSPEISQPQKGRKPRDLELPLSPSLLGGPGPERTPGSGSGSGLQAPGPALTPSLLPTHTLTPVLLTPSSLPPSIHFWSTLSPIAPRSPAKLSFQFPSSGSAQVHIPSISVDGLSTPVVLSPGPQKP
# Summary of the method: as §1
# GABPA = biological target: T3, GABPA (Homo sapiens, UniProt Q06546 1-454); conditions: protein: recombinant; tags: N-terminal GST; dsDNA, one strand shown
# T3 sequence: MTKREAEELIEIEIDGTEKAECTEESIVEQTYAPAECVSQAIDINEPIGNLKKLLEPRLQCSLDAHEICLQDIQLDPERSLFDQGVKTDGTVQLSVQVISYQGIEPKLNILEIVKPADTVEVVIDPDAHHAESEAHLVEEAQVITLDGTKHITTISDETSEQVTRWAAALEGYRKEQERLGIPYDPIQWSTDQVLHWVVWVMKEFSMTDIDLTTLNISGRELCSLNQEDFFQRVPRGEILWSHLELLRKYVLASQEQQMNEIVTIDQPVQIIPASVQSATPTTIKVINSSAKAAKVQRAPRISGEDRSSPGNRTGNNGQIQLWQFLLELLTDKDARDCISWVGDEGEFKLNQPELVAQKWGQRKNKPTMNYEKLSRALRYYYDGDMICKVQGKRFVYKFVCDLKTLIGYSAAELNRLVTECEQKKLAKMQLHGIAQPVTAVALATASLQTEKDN
# Summary of the method: as §1
# ERG = biological target: T4, ERG (Homo sapiens, UniProt P11308 1-479); conditions: protein: recombinant; tags: N-terminal GST; dsDNA, one strand shown
# T4 sequence: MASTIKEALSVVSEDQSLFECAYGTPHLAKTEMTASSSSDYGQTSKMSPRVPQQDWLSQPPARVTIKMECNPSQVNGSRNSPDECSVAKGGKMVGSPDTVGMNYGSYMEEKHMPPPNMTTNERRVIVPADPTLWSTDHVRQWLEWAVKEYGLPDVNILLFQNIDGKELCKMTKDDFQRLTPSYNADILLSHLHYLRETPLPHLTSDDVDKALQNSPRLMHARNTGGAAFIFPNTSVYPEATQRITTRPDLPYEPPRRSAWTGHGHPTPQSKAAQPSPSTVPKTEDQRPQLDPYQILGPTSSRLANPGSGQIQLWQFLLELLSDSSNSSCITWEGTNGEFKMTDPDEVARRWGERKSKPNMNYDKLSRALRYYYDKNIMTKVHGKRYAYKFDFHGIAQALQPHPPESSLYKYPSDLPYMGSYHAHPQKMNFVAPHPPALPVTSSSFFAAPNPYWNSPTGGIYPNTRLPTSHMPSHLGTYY
# Summary of the method: as §1
# ELF1 = ELF1 (Homo sapiens, UniProt P32519 1-619); conditions: protein: recombinant; tags: N-terminal GST; dsDNA, one strand shown
# Summary of the method: as §1
# EHF = biological target: T5, EHF (Homo sapiens, UniProt Q9NZC4 1-300); conditions: protein: recombinant; tags: N-terminal GST; dsDNA, one strand shown
# T5 sequence: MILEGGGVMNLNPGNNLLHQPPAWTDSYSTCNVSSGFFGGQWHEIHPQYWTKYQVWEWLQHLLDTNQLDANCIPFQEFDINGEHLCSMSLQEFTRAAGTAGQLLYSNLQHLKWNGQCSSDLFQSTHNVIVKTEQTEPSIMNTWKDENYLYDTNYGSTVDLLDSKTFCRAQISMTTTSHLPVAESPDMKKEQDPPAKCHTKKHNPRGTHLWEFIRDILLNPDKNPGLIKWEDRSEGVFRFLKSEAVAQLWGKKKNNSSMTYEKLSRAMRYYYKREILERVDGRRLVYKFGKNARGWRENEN
# Summary of the method: as §1
# SPI1 = SPI1 (Homo sapiens, UniProt P17947 1-270); conditions: protein: recombinant; tags: N-terminal GST; dsDNA, one strand shown
# Summary of the method: as §1
# SPIB = SPIB (Homo sapiens, UniProt Q01892 1-262); conditions: protein: recombinant; tags: N-terminal GST; dsDNA, one strand shown
# Summary of the method: as §1
# ELK3 = biological target: T6, ELK3 (Homo sapiens, UniProt P41970 1-407); conditions: protein: recombinant; tags: N-terminal GST; dsDNA, one strand shown
# T6 sequence: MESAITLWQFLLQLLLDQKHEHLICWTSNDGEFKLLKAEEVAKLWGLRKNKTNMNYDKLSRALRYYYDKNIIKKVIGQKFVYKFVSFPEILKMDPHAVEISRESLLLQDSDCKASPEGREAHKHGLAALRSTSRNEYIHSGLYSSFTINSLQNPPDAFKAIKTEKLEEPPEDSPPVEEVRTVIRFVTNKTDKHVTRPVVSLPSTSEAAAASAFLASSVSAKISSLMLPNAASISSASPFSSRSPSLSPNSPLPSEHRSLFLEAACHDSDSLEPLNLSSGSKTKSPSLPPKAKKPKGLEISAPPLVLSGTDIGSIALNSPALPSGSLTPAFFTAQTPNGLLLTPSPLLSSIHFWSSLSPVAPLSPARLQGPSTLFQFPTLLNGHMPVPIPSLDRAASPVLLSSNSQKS
# Summary of the method: as §1
# FEV = biological target: T7, FEV (Homo sapiens, UniProt Q99581 1-238); conditions: protein: recombinant; tags: N-terminal GST; dsDNA, one strand shown
# T7 sequence: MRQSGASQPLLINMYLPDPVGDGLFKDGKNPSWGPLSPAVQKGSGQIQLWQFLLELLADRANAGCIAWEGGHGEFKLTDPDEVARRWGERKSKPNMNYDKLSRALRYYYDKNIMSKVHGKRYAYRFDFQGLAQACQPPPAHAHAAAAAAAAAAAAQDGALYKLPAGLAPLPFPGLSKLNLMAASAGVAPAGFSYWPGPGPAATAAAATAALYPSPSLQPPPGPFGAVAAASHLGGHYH
# Summary of the method: as §1
# ETV5 = ETV5 (Homo sapiens, UniProt P41161 1-510); conditions: protein: recombinant; tags: N-terminal GST; dsDNA, one strand shown
# Summary of the method: as §1
# HSF1 = HSF1 (Homo sapiens, UniProt Q00613 1-529); conditions: protein: recombinant; tags: N-terminal GST; chain copies: 3; dsDNA, one strand shown
# Summary of the method: as §1
# SPIC = biological target: T8, SPIC (Homo sapiens, UniProt Q8N5J4 1-248); conditions: protein: recombinant; tags: N-terminal GST; dsDNA, one strand shown
# T8 sequence: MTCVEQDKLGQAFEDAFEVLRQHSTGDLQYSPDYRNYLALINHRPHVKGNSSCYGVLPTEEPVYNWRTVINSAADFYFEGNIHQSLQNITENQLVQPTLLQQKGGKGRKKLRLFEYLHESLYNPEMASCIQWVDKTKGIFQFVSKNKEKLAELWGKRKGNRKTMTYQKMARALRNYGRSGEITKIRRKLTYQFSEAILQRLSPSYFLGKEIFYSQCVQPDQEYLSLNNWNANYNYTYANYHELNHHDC
# Summary of the method: as §1
# ELF4 = ELF4 (Homo sapiens, UniProt Q99607 1-663); conditions: protein: recombinant; tags: N-terminal GST; dsDNA, one strand shown
# Summary of the method: as §1
# ELK4 = biological target: T9, ELK4 (Homo sapiens, UniProt P28324-2 1-405); conditions: protein: recombinant; tags: N-terminal GST; dsDNA, one strand shown
# T9 sequence: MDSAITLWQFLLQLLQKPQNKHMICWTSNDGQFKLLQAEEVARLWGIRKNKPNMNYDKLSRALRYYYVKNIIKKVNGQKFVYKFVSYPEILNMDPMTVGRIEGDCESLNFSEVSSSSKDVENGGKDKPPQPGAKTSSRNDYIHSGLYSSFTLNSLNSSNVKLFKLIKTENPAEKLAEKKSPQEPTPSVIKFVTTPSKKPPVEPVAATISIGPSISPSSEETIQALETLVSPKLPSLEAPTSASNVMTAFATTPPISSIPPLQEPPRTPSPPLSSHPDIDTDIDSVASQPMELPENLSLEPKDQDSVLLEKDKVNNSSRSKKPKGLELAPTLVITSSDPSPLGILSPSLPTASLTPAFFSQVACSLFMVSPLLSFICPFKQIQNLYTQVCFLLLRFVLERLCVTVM
# Summary of the method: as §1
# ETV2 = biological target: T10, ETV2 (Homo sapiens, UniProt O00321 1-342); conditions: protein: recombinant; tags: N-terminal GST; dsDNA, one strand shown
# T10 sequence: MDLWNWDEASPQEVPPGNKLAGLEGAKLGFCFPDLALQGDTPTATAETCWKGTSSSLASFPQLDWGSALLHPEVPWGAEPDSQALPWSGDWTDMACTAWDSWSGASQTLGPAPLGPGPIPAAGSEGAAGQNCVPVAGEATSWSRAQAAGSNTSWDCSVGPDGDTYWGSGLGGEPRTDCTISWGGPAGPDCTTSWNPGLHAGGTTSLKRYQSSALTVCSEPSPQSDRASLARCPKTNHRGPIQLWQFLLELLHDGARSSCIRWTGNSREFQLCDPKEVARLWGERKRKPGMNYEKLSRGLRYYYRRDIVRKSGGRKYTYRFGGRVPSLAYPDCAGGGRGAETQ
# Summary of the method: as §1
# ELF3 = biological target: T11, ELF3 (Homo sapiens, UniProt P78545 1-371); conditions: protein: recombinant; tags: N-terminal GST; dsDNA, one strand shown
# T11 sequence: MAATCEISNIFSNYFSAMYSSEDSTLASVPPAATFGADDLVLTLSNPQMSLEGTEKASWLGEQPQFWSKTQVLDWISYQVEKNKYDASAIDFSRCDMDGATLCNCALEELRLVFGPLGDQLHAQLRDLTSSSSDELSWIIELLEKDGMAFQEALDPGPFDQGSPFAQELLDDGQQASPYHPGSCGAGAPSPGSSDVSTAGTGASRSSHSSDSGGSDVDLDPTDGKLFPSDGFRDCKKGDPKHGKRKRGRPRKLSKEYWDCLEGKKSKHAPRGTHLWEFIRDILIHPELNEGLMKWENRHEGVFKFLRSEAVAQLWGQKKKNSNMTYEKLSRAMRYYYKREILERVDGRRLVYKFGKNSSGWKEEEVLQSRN
# Summary of the method: as §1
# CRX = CRX (Homo sapiens, UniProt O43186 1-299); conditions: protein: recombinant; tags: N-terminal GST; dsDNA, one strand shown
# Summary of the method: as §1
# ETV1 = ETV1 (Homo sapiens, UniProt P50549 1-477); conditions: protein: recombinant; tags: N-terminal GST; dsDNA, one strand shown
# Summary of the method: as §1
# SPIB, sequence (Q01892 whole entry): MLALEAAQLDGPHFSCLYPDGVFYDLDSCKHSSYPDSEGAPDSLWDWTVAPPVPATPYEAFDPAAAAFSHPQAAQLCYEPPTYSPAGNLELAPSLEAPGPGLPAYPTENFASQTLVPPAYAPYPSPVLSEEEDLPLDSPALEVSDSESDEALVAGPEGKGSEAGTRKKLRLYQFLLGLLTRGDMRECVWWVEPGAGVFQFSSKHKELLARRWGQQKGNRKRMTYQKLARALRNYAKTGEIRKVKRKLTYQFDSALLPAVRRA
# HSF1, sequence (Q00613 whole entry): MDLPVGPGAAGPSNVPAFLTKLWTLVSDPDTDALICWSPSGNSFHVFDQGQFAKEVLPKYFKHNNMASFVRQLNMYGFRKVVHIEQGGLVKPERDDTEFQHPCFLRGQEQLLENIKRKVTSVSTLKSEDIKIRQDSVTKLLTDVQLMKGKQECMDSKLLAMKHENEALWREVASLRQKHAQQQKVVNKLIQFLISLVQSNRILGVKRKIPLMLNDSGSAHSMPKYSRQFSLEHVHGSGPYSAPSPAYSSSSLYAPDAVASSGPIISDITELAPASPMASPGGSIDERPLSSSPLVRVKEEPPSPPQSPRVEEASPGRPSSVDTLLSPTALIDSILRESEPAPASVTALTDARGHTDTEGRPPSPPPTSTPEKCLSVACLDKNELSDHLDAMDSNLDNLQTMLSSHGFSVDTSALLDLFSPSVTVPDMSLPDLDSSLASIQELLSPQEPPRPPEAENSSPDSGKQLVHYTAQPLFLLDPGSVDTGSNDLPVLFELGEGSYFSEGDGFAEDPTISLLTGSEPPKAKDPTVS
# CRX, sequence (O43186 whole entry): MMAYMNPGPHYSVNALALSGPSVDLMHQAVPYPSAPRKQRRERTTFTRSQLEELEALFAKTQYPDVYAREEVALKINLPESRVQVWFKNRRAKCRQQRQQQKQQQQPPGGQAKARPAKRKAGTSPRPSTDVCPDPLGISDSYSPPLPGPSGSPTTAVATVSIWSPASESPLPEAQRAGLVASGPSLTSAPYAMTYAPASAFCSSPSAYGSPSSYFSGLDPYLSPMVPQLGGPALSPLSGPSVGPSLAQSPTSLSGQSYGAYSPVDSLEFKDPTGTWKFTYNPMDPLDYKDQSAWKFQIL
# ELF1, sequence (P32519 whole entry): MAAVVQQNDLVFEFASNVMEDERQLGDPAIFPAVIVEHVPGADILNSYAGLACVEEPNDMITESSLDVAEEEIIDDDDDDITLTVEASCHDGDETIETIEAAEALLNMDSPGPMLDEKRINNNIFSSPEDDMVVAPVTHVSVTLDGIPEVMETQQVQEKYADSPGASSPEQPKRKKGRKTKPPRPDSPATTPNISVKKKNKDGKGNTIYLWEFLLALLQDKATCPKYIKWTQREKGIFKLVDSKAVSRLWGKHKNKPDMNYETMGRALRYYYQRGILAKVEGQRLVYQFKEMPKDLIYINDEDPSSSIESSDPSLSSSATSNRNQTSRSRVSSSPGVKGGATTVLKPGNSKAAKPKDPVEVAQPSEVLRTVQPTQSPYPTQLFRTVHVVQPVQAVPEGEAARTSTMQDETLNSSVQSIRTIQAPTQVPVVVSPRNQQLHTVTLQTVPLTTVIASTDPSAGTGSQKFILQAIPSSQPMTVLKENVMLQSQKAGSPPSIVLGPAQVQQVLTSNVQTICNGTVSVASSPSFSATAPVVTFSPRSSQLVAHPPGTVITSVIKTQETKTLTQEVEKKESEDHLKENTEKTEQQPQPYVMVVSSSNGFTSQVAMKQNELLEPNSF
# ETV5, sequence (P41161 whole entry): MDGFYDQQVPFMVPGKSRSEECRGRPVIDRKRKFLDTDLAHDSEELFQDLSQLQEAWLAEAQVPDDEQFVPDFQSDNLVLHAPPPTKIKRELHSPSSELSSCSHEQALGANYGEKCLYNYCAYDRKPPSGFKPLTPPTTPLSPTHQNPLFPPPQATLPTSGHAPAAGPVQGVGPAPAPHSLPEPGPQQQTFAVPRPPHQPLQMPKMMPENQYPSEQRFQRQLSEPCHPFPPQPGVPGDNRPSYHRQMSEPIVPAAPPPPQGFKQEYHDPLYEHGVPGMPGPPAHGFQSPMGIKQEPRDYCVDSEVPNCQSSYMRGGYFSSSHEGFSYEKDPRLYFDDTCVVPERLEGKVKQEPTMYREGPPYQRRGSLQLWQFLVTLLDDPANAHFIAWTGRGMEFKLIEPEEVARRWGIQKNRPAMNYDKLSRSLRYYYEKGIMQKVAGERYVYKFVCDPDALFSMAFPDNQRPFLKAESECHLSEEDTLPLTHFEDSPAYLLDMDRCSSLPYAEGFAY
# ELF4, sequence (Q99607 whole entry): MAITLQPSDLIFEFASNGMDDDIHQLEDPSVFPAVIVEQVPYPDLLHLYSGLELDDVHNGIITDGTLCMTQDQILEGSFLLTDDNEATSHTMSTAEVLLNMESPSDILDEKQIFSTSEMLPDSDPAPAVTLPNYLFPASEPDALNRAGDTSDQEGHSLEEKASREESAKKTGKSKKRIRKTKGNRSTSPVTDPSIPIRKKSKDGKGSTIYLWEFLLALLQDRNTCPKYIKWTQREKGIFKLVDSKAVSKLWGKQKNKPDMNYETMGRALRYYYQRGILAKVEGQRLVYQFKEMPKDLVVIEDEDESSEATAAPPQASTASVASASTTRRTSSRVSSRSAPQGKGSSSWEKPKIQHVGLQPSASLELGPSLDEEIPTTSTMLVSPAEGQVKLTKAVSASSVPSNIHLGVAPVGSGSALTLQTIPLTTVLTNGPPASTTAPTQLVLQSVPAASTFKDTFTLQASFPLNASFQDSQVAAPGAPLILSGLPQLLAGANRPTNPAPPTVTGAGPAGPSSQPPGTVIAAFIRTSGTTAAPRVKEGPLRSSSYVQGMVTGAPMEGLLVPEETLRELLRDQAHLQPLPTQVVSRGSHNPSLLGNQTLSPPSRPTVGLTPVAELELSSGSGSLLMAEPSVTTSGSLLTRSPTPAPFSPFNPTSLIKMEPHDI
# ETV1, sequence (P50549 whole entry): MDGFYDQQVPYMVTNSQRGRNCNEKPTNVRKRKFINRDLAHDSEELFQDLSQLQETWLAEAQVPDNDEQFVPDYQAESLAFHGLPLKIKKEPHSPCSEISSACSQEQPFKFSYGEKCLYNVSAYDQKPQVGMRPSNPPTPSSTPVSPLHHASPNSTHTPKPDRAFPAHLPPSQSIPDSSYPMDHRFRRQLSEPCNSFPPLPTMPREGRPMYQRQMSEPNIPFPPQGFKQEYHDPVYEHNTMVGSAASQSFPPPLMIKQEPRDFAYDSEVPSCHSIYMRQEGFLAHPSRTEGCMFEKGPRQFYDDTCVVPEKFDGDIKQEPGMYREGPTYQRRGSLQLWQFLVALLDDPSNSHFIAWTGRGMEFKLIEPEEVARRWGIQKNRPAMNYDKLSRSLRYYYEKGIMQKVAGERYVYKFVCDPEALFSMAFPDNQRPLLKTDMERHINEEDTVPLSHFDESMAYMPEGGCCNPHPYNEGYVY
sequence,measurement,setting,value
TCATCT,binding signal,FLI1,"1.23 fold enrichment (6-mer frequency, TF over GST control)"
same,binding signal,ELK1,"1.28 fold enrichment (6-mer frequency, TF over GST control)"
same,binding signal,GABPA,"1.27 fold enrichment (6-mer frequency, TF over GST control)"
same,binding signal,ERG,"1.15 fold enrichment (6-mer frequency, TF over GST control)"
same,binding signal,ELF1,"1.3 fold enrichment (6-mer frequency, TF over GST control)"
same,binding signal,EHF,"1.13 fold enrichment (6-mer frequency, TF over GST control)"
same,binding signal,SPI1,"1.18 fold enrichment (6-mer frequency, TF over GST control)"
same,binding signal,SPIB,"1.28 fold enrichment (6-mer frequency, TF over GST control)"
same,binding signal,ELK3,"1.16 fold enrichment (6-mer frequency, TF over GST control)"
same,binding signal,FEV,"1.08 fold enrichment (6-mer frequency, TF over GST control)"
same,binding signal,ETV5,"1.19 fold enrichment (6-mer frequency, TF over GST control)"
same,binding signal,HSF1,"1.44 fold enrichment (6-mer frequency, TF over GST control)"
same,binding signal,SPIC,"1.32 fold enrichment (6-mer frequency, TF over GST control)"
same,binding signal,ELF4,"1.18 fold enrichment (6-mer frequency, TF over GST control)"
same,binding signal,ELK4,"1.59 fold enrichment (6-mer frequency, TF over GST control)"
same,binding signal,ETV2,"1.38 fold enrichment (6-mer frequency, TF over GST control)"
same,binding signal,ELF3,"1.37 fold enrichment (6-mer frequency, TF over GST control)"
same,binding signal,CRX,"1.5 fold enrichment (6-mer frequency, TF over GST control)"
same,binding signal,ETV1,"1.15 fold enrichment (6-mer frequency, TF over GST control)"
